# Laboratory results as given in PubChem BioAssay (NCATS).
# Results filed as inconclusive are left out. Entries that show only a call come without a potency. Activity calls are given as the source filed them. Calls follow the shape of the dose curve; as a rule, active = well fitted curve in the direction sought with a large enough effect; inconclusive = small, poorly fitted or top-dose-only effect, or another doubt; inactive = no such curve, though single readings can be large; an effect the other way counts as inactive or inconclusive.
# Key:
# [1] = qHTS of pediatric cancer cell lines to identify multiple opportunities for drug repurposing: Primary screen for control Hh wild type fibroblast cells (AID 1347106);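 also: a drop in luminescence marks cytotoxicity and a rise apparent proliferation; nearly all actives have a fitted effect of over 55% in size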
# Method in brief: (§1)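 Cells (500-1,000/well) in growth media were settled 5 h at 37 degrees C, then given compounds for 48 h. Viability was read as CellTiter-Glo luminescence. Primary runs used MIPE at 11 points (0.78 nM-46 µM) and NPC at 8 points (0.59 nM-46 µM); follow-ups used 11 points.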
# [2] = qHTS of pediatric cancer cell lines to identify multiple opportunities for drug repurposing: Primary screen for Rh30 cells (AID 1347107); also: nearly all actives have a fitted effect of over 75% in size
# Method in brief: as §1
# [3] = qHTS of pediatric cancer cell lines to identify multiple opportunities for drug repurposing: Primary screen for Rh41 cells (AID 1347108);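 also: luminescence drop marks cytotoxic hits; nearly all actives have a fitted effect of over 70% in size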
# Method in brief: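 Luminescence from CellTiter-Glo served as readout of metabolically active cells after 48 h compound exposure. Titrations: MIPE 11-point, from 0.78 nM; NPC 8-point, from 0.59 nM (final). Concentration-response curves came straight from the primary screen.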
# Also: series mostly up to about 46 µM.
Structure (SMILES),Potency [1],Potency [2],Potency [3]
CC(C)Cn1cnc2c(N)nc3ccccc3c21,inactive,inactive,
CCn1cc(C(=O)O)c(=O)c2cc(F)c(N3CCN(C)CC3)cc21,inactive,inactive,inactive
COc1ccc2cc3[n+](cc2c1OC)CCc1cc2c(cc1-3)OCO2,inactive,inactive,
CCCCS(=N)(=O)CCC(N)C(=O)O (stereo unspecified),inactive,inactive,inactive
CC(N)C12CC3CC(CC(C3)C1)C2 (stereo unspecified),inactive,inactive,inactive
Cc1cccc(Nc2ccncc2S(=O)(=O)NC(=O)NC(C)C)c1,inactive,inactive,inactive
NCCCC(O)(P(=O)(O)O)P(=O)(O)O,inactive,inactive,inactive
CCCc1cc(C(N)=S)ccn1,inactive,inactive,inactive
CCC(C)(C)c1ccc(CC(C)CN2C[C@@H](C)O[C@@H](C)C2)cc1 (stereo partly specified),inactive,inactive,inactive
Cc1cc(NS(=O)(=O)c2ccc(N)cc2)no1,inactive,inactive,inactive
CC[C@H](C)C(=O)O[C@H]1C[C@@H](C)C=C2C=C[C@H](C)[C@H](CC[C@@H]3C[C@@H](O)CC(=O)O3)[C@H]21,inactive,,
N[C@@H](C(=O)N[C@@H]1C(=O)N2C(C(=O)O)=C(Cl)CS[C@H]12)c1ccccc1,inactive,inactive,inactive
NS(=O)(=O)c1cc2c(cc1Cl)NC(C(Cl)Cl)NS2(=O)=O (stereo unspecified),inactive,inactive,inactive
O=C(O)c1ccc(-n2nc(-c3ccccc3O)nc2-c2ccccc2O)cc1,inactive,inactive,
O=C(O)c1cn(C2CC2)c2cc(N3CCNCC3)c(F)cc2c1=O,inactive,inactive,inactive
CC(=O)[C@H]1CC[C@H]2[C@@H]3CCC4=CC(=O)CC[C@]4(C)[C@H]3CC[C@]12C,inactive,,
O[C@@H](CNC[C@H](O)[C@H]1CCc2cc(F)ccc2O1)[C@@H]1CCc2cc(F)ccc2O1,inactive,inactive,
COc1ccc2c(c1)c(CC(=O)OCC(=O)O)c(C)n2C(=O)c1ccc(Cl)cc1,inactive,inactive,
C1CCC(C(CC2CCCCN2)C2CCCCC2)CC1 (stereo unspecified),inactive,inactive,
CN1CCN(c2c(F)cc3c(=O)c(C(=O)O)cn(CCF)c3c2F)CC1,inactive,inactive,inactive
NNC(=O)c1ccncc1,inactive,inactive,inactive
NC(=O)c1ccc2[nH]ccc2c1,inactive,,
CC(=O)Oc1ccccc1C(=O)Nc1ncc([N+](=O)[O-])s1,inactive,,
COc1cc(NS(=O)(=O)c2ccc(N)cc2)nc(OC)n1,inactive,inactive,inactive
N[C@@H](Cc1ccc(O)c(O)c1)C(=O)O,inactive,inactive,inactive

Structure (SMILES),Potency [1],Potency [2],Potency [3]
CC1=CC(=O)c2ccccc2C1=O,inactive,inactive,
CCN1CCCC1CNC(=O)c1cc(S(N)(=O)=O)ccc1OC (stereo unspecified),inactive,inactive,inactive
O=c1cc(O)c(Cl)c[nH]1,inactive,inactive,
NC(N)=NC(N)=NCCc1ccccc1,inactive,inactive,
COC(c1ccccc1)(c1ccccc1)[C@H](Oc1nc(C)cc(C)n1)C(=O)O,inactive,inactive,inactive
CCOC(=O)[C@H](CCc1ccccc1)N[C@H]1CCc2ccccc2N(CC(=O)O)C1=O,inactive,,
O=C(O)C1CCCN(CCC=C(c2ccccc2)c2ccccc2)C1 (stereo unspecified),inactive,inactive,
CCCCCCNC(=O)n1cc(F)c(=O)[nH]c1=O,inactive,inactive,inactive
COc1cc2ncnc(Nc3cccc(Cl)c3)c2cc1OC,inactive,inactive,
OCc1ccc(-c2nn(Cc3ccccc3)c3ccccc23)o1,inactive,inactive,
CNC1CCCN(c2c(F)cc3c(=O)c(C(=O)O)cn(C4CC4)c3c2OC)C1 (stereo unspecified),inactive,inactive,
Cc1nnc(NS(=O)(=O)c2ccc(N)cc2)s1,inactive,inactive,
NC(=O)c1cccc(N)c1,inactive,inactive,inactive
CCOCC(O)COc1ccc(NC(=O)CC[S+](C)C)cc1 (stereo unspecified),inactive,inactive,inactive
CC(C)OC(=O)OCOP(=O)(CO[C@H](C)Cn1cnc2c(N)ncnc21)OCOC(=O)OC(C)C,inactive,inactive,inactive
CC(=O)CC(c1ccccc1)c1c(O)c2ccccc2oc1=O (stereo unspecified),inactive,inactive,inactive
Cc1c(-c2ccc(O)cc2)n(Cc2ccc(OCCN3CCCCCC3)cc2)c2ccc(O)cc12,inactive,inactive,inactive
CCn1cc(C(=O)O)c(=O)c2cc(F)c(N3CCNCC3)nc21,inactive,inactive,inactive
Cc1oc(=O)oc1CN1CCN(c2cc3c(cc2F)c(=O)c(C(=O)O)c2n3C(C)S2)CC1 (stereo unspecified),inactive,inactive,inactive
CC1=NN(c2ccccc2)C(=O)C1,inactive,inactive,inactive
CC1=C(C(=O)O)N2C(=O)[C@@H](NC(=O)C(N)c3ccccc3)[C@H]2SC1 (stereo partly specified),inactive,inactive,inactive
CCOc1cc(N)c(Cl)cc1C(=O)NCC1CN(Cc2ccc(F)cc2)CCO1 (stereo unspecified),inactive,inactive,inactive
COCCCOc1cc(C[C@@H](C[C@H](N)[C@@H](O)C[C@H](C(=O)NCC(C)(C)C(N)=O)C(C)C)C(C)C)ccc1OC,inactive,inactive,inactive
CN(CCOc1ccc(CC2SC(=O)NC2=O)cc1)c1ccccn1 (stereo unspecified),inactive,inactive,inactive
CCN[C@H]1C[C@H](C)S(=O)(=O)c2sc(S(N)(=O)=O)cc21,inactive,inactive,inactive
